# PubChem BioAssay AID651650 (Sanford-Burnham Center for Chemical Genomics, 2012)
# Target: Neuropilin-1 (Homo sapiens) (UniProt O14786)
# Assay: blockers of CendR peptide binding to NRP-1 – biochemical, FP and AlphaScreen panel, dose response (AID 651650)
# Details: NRP-1 b1b2 / RPARPAR peptide binding, FP or AlphaScreen; run 1, at 100 µM (top of the series)
# Sequence of Neuropilin-1 (Homo sapiens) (O14786 whole entry, looked up): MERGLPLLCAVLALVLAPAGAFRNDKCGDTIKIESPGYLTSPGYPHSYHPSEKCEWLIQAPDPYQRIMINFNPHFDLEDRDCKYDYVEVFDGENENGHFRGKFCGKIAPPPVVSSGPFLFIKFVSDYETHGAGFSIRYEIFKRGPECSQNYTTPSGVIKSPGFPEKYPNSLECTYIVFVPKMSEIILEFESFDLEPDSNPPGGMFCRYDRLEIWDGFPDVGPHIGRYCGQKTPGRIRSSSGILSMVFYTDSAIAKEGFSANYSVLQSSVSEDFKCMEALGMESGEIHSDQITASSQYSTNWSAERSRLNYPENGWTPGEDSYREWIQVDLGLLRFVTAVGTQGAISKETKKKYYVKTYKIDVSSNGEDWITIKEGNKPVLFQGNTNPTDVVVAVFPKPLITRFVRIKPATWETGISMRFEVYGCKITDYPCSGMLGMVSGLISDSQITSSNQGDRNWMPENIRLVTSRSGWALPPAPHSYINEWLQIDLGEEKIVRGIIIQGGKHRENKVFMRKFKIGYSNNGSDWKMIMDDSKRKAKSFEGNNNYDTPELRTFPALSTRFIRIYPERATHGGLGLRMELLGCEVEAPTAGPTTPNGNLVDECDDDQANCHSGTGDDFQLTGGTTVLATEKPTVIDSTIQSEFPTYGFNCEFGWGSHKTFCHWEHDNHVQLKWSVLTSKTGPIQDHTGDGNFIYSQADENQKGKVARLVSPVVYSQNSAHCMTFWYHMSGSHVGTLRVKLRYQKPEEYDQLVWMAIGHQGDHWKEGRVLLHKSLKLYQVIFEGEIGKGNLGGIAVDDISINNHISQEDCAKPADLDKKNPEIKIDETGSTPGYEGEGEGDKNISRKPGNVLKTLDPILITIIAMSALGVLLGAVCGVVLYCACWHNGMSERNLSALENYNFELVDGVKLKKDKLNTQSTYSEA
row,Structure (SMILES),inhibition [%]
1,Cc1ccc(Nc2c(-c3ccccc3O)nc3ncccn23)cc1,19.2
2,CC(C)(C)n1nc(-c2ccc(F)cc2)c2c(N)ncnc21,39.3
3,CCC1=C(OC(=O)N(CC)CC)N2C(=O)OC(=NCC(=O)OC)[C@]2(Cc2ccccc2)[C@H]2C1=CC[C@H]1C(=O)N(CC(=O)OC)C(=O)[C@H]12,70.2
4,O=[N+]([O-])c1ccc(Nc2nc(NC3CCCCC3)nc(N3CCCC3)n2)cc1,25.6
5,Cc1ccc(NC(=S)Nc2cccc3ccccc23)cc1,13.4
6,CC(=O)Nc1cc(F)c2c(c1F)Cc1cc(F)ccc1-2,64
7,CC1CCC(NC(=O)CSc2nncn2C)CC1 (stereo not drawn),19.2
8,COc1ccc(C2CC(O)(c3ccccc3)Oc3cc(OC)ccc32)cc1 (stereo not drawn),7.29
9,Cc1c(CC(=O)O)c(=O)oc2cc(OCc3ccc(F)cc3Cl)ccc12,-12.1
10,O=C(NNC(=O)C1CCN(c2ncccn2)CC1)c1ccc(F)cc1,26.5
11,COc1cc(CN2C[C@@H](CO)O[C@@H](n3cnc4c(N5CCN(c6ccccc6)CC5)ncnc43)C2)cc(OC)c1OC,52.8
12,Cc1nnc(NC(=O)c2ccccc2C(=O)O)s1,99.7
13,O=C(NCCCN1CCCC(O)C1)c1cc(COc2ccc(F)cc2F)on1 (stereo not drawn),50.2
14,O=C(COc1ccc(Br)cc1CO)Nc1ccc(F)cc1,-9.04
15,Cc1cc2c(=O)[nH]cnc2s1,13.4
16,N#Cc1ccc(COC(=O)c2cnc(Cl)c(Cl)c2)cc1,36.5
17,CCOc1ccccc1N1CCN(C(=O)c2ccncc2)CC1,-22.8
18,COc1ccc2c(c1OC)CN1CCc3cc4c(cc3[C@@H]1[C@@H]2O)OCO4,-3.65
19,COc1cc2oc(=O)ccc2cc1[C@@H](O)[C@@H]1OC(C)(C)OC1(C)C,10.7

row,Structure (SMILES),inhibition [%]
1,CC(=O)OC[C@@H]1CN(Cc2cccc(C(F)(F)F)c2)C[C@H](n2cnc3c(NCc4ccco4)ncnc32)O1,54.5
2,COC(=O)c1ccn(C(=O)c2ccc(Cl)cc2)n1,39.2
3,CN(C)Cc1cc(C(F)(F)F)ccc1C(O)(c1ccccc1)c1ccccc1,-5.25
4,CCn1cc(C(=O)N2CCN(C(=O)c3ccco3)CC2)c2cc(OC)c(OC)cc2c1=O,77.9
5,Cc1ccc(NC(=O)c2ccc3c(c2)S(=O)(=O)c2ccccc2C3=O)cc1S(=O)(=O)N1CCOCC1,26.3
6,CC(C(=O)N1CCN(c2ccc(Cl)cc2)CC1)c1ncc(C(F)(F)F)cc1Cl (stereo not drawn),-2.5
7,O=C(c1ncn(Cc2ccccc2)c1C(=O)N1CCc2ccccc2C1)N1CCc2ccccc2C1,23
8,CCOC(=O)C1(Cc2cccc(F)c2)CCN(Cc2ccon2)CC1,61.1
9,CC(C)(C)OC(=O)NCc1ccc(CNC(=O)c2nc[nH]c2C(=O)N2CCN(C(=O)OC(C)(C)C)CC2)cc1,16.3
10,Cc1ccccc1OCC1Cc2c(nc(N)c(C#N)c2N)O1 (stereo not drawn),-18.4
11,COCc1cccc(-c2csc(C(C)(O)c3ccccc3)n2)c1 (stereo not drawn),25.6
12,C=C(C)C1CC=C(C)/C(=N\NC(=O)CNc2ccccc2OC)C1 (stereo not drawn),-8.81
13,COc1ccc(C(=O)N2CCC(C)(C(=O)NS(=O)(=O)C3CC3)C2)cc1F (stereo not drawn),12.1
14,Cc1cccc(NC(=O)c2ccc(OCc3c(C)noc3C)cc2)c1,93.6
15,COc1cc(C(=O)OCC(=O)Nc2c(F)c(F)c(F)c(F)c2F)cc(OC)c1OC,17.8
16,O=[N+]([O-])c1cc(-c2csc(NCCc3nc4cc(C(F)(F)F)ccc4n3CCCO)n2)ccc1Cl,33.1
17,COC(=O)C1=C(C)NC(C)=C(C(=O)OC)C1C(=O)OC(C)C(=O)c1ccccc1 (stereo not drawn),12.9
18,C=CCC1(CC=C)CCCN1C(=O)c1cc(COc2cccc(OC)c2)on1,39.2
19,CCN(CC(=O)NCc1cccs1)S(=O)(=O)c1ccc(C(C)C)cc1,1.66
